Reference: PubChem BioAssay (NCI)
The panel holds about 83,000 compounds, 20% with a hit somewhere; the sample as a whole holds those more often.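 Activity criterion: percent growth below 10, measured after cells in 96-well plates were exposed to a single compound concentration for 48 hours.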 Values without a mark were called inactive. Activity calls are given as the source filed them.

test system: HL-60(TB) leukemia; test: NCI-60 one-dose screen, 48 h (100 = growth as untreated, 0 = no growth, -100 = all killed); conditions: 10 µM unless noted

Compound | growth
C1=CC(c2nn3c(-c4ccccc4)nnc3s2)=Cc2ccccc2O1 | 37%
CSc1nccc(-c2c(-c3ccc(F)c(OCc4ccc(F)cc4)c3)nc3sccn23)n1 | 78%
Cc1cc(C(NC(=O)CCCCCNc2cccc3c2C(=O)N(C2CCC(=O)NC2=O)C3=O)c2cccnc2)c(O)c2ncccc12 (stereo not drawn) | -31% (active)
C/C(=N/Nc1nc(N/N=C(/C)c2ccc([N+](=O)[O-])cc2)nc(N2CCOCC2)n1)c1ccc([N+](=O)[O-])cc1 | 92.6%
COc1cc(/C=C2\SC(=O)NC2=O)ccc1OCC(=O)Nc1ccc(C(=O)/C=C/c2cc3ccccc3nc2Cl)cc1 | 93.7%
Cc1ccc(CSc2nc(-c3ccc(Cl)cc3)c(C#N)c(N3CCOCC3)n2)cc1 | 98.2%
CCOC(=O)c1ccc(NC2=CC(=O)C(C)=C(C)C2=O)cc1 | 53%
CC1(C)CC[C@]23CC[C@]4(C)[C@H](CC[C@@H]5[C@@]6(C)CCCN(CO)C(C)(C)[C@@H]6CC[C@]54C)[C@H]2[C@H]1OC3 | 36.6%
